Six1-Eya2 blk: inhibitors of human Six1/Eya2 interaction. Q15475+O00167. AlphaScreen GST-Six1/His-Eya2 binding, biochemical; hits give low values. activity change, % (concentration not given with the values). 360,000 tested, 0.56% active. AID 651725; in the data active = activity change below about -65%; inconclusive = mostly about -30% to -63%
Target sequence (O00167 whole entry, looked up): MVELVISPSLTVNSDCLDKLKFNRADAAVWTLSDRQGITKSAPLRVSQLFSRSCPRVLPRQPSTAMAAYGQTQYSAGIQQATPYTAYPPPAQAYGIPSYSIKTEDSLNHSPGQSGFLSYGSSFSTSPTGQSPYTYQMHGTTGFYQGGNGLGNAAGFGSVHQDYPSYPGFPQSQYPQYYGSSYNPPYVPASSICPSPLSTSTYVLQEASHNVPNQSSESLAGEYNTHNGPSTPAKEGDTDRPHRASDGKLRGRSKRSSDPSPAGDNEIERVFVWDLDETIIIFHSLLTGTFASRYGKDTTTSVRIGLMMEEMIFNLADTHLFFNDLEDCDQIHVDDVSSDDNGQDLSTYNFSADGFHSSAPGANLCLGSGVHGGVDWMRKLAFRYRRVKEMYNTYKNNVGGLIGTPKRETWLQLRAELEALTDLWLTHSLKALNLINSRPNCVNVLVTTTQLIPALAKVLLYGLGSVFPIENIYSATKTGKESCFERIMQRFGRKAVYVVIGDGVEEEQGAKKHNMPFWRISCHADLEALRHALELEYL
Target sequence (Q15475 whole entry, looked up): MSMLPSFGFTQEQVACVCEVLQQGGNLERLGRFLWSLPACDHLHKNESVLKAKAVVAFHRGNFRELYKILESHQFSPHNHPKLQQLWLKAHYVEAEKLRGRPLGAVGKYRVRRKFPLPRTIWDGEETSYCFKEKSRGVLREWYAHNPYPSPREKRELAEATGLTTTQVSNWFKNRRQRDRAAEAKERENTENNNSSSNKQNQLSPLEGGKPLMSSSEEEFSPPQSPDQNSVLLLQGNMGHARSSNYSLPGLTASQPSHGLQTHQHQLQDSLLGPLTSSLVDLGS
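GST-Six1 + His-Eya2 (5X stock: 250/500 nM); Tris pH 8.0, 300 mM NaCl, 0.05% BSA, 0.02% Tween 20; GSH donor/Ni acceptor beads; 1 h 37 °C dark; AlphaScreen readout.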
CtBP-E1A inh: inhibitors of CtBP/E1A interaction; AlphaScreen GST-E1A/His-CtBP binding, 1536-well; hits give low values; activity change, % (concentration not given with the values); 340,000 tested, 0.49% active; in the data active = activity change below about -65%; inconclusive = mostly about -30% to -63%
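GST-E1A and His-tagged CtBP (125 nM each as 5X stock) were preincubated with pin-transferred compound for 2 h at 37 °C in the dark, then glutathione donor and nickel acceptor beads were added for 1 h before AlphaScreen reading.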
TDP1 cell CPT: DT40-hTDP1 cell growth loss with CPT; chicken DT40 Tdp1-/-;hTDP1 cells + 20 nM CPT, ATP luminescence, 48 h; 420,000 tested, 12% active; Potency, µM (highest dose often 46.2 µM), usual class: inhibitors; note: nearly all actives have a fitted effect of over 55% in size
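Cell growth measured by CellTiter-Glo luminescence after a minimum 48 h, 37 C compound exposure with 20 nM CPT in Tdp1-knockout DT40 cells stably expressing hTDP1, seeded 400/well; qHTS titration format.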
IL1B secr inh: inflammasome signaling inhibition, IL-1 beta readout; 360,000 tested, 4.7% active; activity change, % at 57.5 µM; THP-1 LPS/ATP IL-1B secretion, AlphaLISA, 16 h; hits give low values; in the data active = activity change below about -50%; inconclusive = mostly about -30% to -49%
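THP-1 cells pretreated 1 hr with compounds (up to 57.5 uM final), then stimulated with LPS (250 ng/mL final) plus ATP (1.25 mM final); secreted IL-1B measured by AlphaLISA after 16 hr, decreased signal indicating inhibition.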
TDP1 cell noCPT: qHTS for Inhibitors of human tyrosyl-DNA phosphodiesterase 1 (TDP1): qHTS in cells in absence of CPT | DT40 Tdp1-/- hTDP1 cells, no CPT, ATP luminescence, 48 h | Potency, µM (doses to about 46.2 µM), most hits filed as inhibitors | 420,000 tested, 15% active | AID 686978, 2013; note: nearly all actives have a fitted effect of over 55% in size
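DT40 Tdp1-/-;hTDP1 cells, no CPT (DMSO vehicle only), 400 cells/well; compounds pin-transferred; ≥48 hr, 37 °C; CellTiter-Glo 30 min RT dark, luminescence read.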
TDP1 block: blocks human tyrosyl-DNA phosphodiesterase 1; Q9NUW8; recombinant TDP1, AlphaScreen DNA substrate cleavage; Potency, µM (titrated, usually from 130 µM), most hits filed as inhibitors; 350,000 tested, 0.28% active; note: nearly all actives have a fitted effect of over 40% in size
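E. coli-derived human Tdp1, 1 nM final. Cpd preinc 15 min RT; substrate 15 nM final, 5 min RT; AS bead mix 10 ug/ml final, 10 min RT. Signal loss = tyrosine-FITC cleavage. No-enzyme wells = max signal.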
Hits are given with their value; - = inactive; ? = inconclusive; . = no result shown; [ ] = dose if it differs, or a comment. An excerpt weighted towards active compounds, which were near 18% of everything screened. Unless noted, calls come from the whole dose curve; as a rule, active = well fitted curve in the direction sought with a large enough effect; inconclusive = small, poorly fitted or top-dose-only effect, or another doubt; inactive = no such curve, though single readings can be large; an effect the other way counts as inactive or inconclusive.

SMILES | Six1-Eya2 blk | CtBP-E1A inh | TDP1 cell CPT | IL1B secr inh | TDP1 cell noCPT | TDP1 block
S=C1NC[C@H](Cc2ccccc2)N1CCc1cccc2ccccc12 | - | - | - | - | ? | .
CCC1CN(C(=O)Nc2ccc(C)cc2)c2cc(C)ccc2O1 (centres undefined) | - | - | ? | - | 16µM | -
CC(=NCc1ccccc1)C1=C(O)COC1=O | - | - | - | - | - | -
c1cc(-c2cc3cc4c(cc3cn2)OCO4)cs1 | - | - | 14.6µM | - | ? | -
Cc1ccccc1CN(C)C(=O)COC(=O)c1ccc2[nH]c(C)c(C)c2c1 | - | - | 16.4µM | -60.8 | ? | -
COc1ccc(-n2nnc(-c3nc(-c4ccc5c(c4)OCO5)no3)c2C)cc1Cl | . | . | - | . | - | -
CC1CCN(S(=O)(=O)c2ccc(NC(=O)Cn3nnc(-c4ccccc4)n3)cc2)CC1 | - | - | ? | - | ? | -
Cc1nn(C)c(Cl)c1CN1CCCC(CO)(Cc2cccc(Cl)c2)C1 (centres undefined) | - | . | 15µM | - | 15µM | -
CCN(C(=O)CC(C)C)c1nnc(Cn2nnc3ccccc32)s1 | - | - | ? | - | 21µM | -
Cc1ccc(NC(=O)c2ccc3c(=O)n4nc(Nc5ccccc5C)sc4nc3c2)cc1C | . | . | 2.9µM | . | 5.8µM | -
CCOc1ccc(N(C(C)C(=O)N2CCCC2)S(C)(=O)=O)cc1 (centres undefined) | - | - | ? | - | 14.6µM | .
CCN(CC)CCN(CC)c1ccc(/C=C/c2ccnc3ccccc23)cc1 | . | . | - | . | 4.5µM | .
Cc1ccc(N(CC(=O)NCc2ccccc2Cl)S(=O)(=O)c2c(C)noc2C)cc1 | - | - | - | - | ? | -
C=CCOC(=O)C1=C[C@H](c2ccc(C(F)(F)F)cc2)[C@@H](CCCO)[C@H](OCC)O1 | - | - | 23.1µM | - | ? | -
CCOc1ccc(CCNC(=O)CN2C(=O)c3cccnc3Oc3ccc(Cl)cc32)cc1 | - | - | ? | - | 21µM | -
O/N=C1\CCCc2nnc3c(c21)CCCC3 | - | - | - | - | - | -
CCn1c(-c2csc(C(C)C)c2)n[nH]c1=S | - | - | - | - | ? | -
COc1cc2c(cc1OC)C(C)N(C(=O)c1ccc(Cl)c(S(=O)(=O)N3CCCCC3)c1)CC2 (centres undefined) | - | - | 21µM | - | 10µM | .
CCCN1CCN(C(=O)Cn2c(-c3cccs3)cc3ccccc32)CC1 | . | . | ? | . | ? | -
COc1ccc(-c2nc3cc(C)c(Br)c(C)n3c2CC2CCCCC2)cc1OC | - | - | - | - | ? | .
COc1cccc(/C=C/c2ccc3cccc(O)c3n2)c1 | - | - | ? | ? | 7.3µM | .
CCC(CC)NC(=O)CON=C1c2ccccc2-c2ccccc21 | - | - | 21µM | - | 16µM | -
CCOc1ccc2nnnn2n1 | - | - | - | - | - | -
Cc1ccc2nc(-c3cccc(-c4cccc(Cl)c4)c3)c(NCc3ccccc3)n2c1 | - | - | 9.2µM | - | ? | -
CCOC(=O)C1=C(C)C2C3C(=O)N(c4ccccc4C)C(=O)C3C1(C)C1C(=O)N(c3ccccc3C)C(=O)C21 (centres undefined) | - | - | ? | - | ? | -
SMILES | Six1-Eya2 blk | CtBP-E1A inh | TDP1 cell CPT | IL1B secr inh | TDP1 cell noCPT | TDP1 block
COc1ccc(NC(=O)[C@@H](NC(=O)N2C[C@H]3C[C@@H](C2)c2cccc(=O)n2C3)C(C)C)cc1OC | - | - | - | - | - | .
CC(=O)N1CCN(C(=O)/C(C#N)=C/c2ccc3c(c2)OCO3)CC1 | - | - | - | - | - | -
Cc1onc(-c2ccccc2Cl)c1C(=O)Nc1cccc2cccnc12 | - | - | 9.2µM | - | 4.11µM | -
Cc1ccc(SC(=O)c2c(C)noc2-c2cc(C)on2)cc1 | - | - | 18µM | -65 | 9.2µM | -
CCn1c(-c2ccc(F)cc2)cnc1SCC(=O)N1CCCCC1C (centres undefined) | . | . | . | . | . | -
COc1c(NC(C)=O)c2c(c([N+](=O)[O-])c1OC)C(=O)OC2 | - | - | - | - | - | .
CC(C)CCn1c(-c2nonc2N)nc2ccccc21 | - | - | 13µM | - | ? | -
O=C(C1CCCN(S(=O)(=O)c2cccc3nonc23)C1)N1CCN(c2cccc(C(F)(F)F)c2)CC1 (centres undefined) | . | . | 15µM | . | 12µM | -[12.3 µM]
Cc1[nH]c(C)c(S(=O)(=O)N2CCCCC2)c1C(=O)N1CCCC1 | - | - | - | - | - | -
COC(=O)c1nnn(-c2nonc2N)c1COc1ccc(C=O)cc1OC | - | . | 14.6µM | - | 9.2µM | -
CCOC(=O)c1c(-c2ccc(OC)cc2)oc2ccc(O)cc12 | - | - | - | - | ? | .
COc1cc(C(=O)COC(=O)c2ccc([N+](=O)[O-])o2)cc(OC)c1OC | - | - | - | - | - | -
